Assay results: PubChem BioAssay
Inconclusive results are not listed. Calls of active or inactive are those of the source.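 How the source made its calls, unless noted: active means compound raises insulin release from rat beta cells at 5 mM glucose, no numeric limit stated; inactive means the rest.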

Experiments:
[1] = stimulators of nuclear beta-catenin in C2C12, primary screen, imaging, WNT3A-conditioned medium, mouse C2C12, NPC library (AID 1117326; in the data active means nuclear beta-catenin stimulation mostly above about 4.2%, no sharp cut-off; inactive means mostly below about 10%); details: stronger effect = higher value
[2] = stimulators of insulin release from INS-1E, primary screen, cell-based, 5 mM glucose, NPC library (AID 1117329); details: rat INS-1E insulin secretion, at 10 µM, stronger effect = higher value
[3] = growth inhibition of GSK3B-pretreated HCT116 cells – cell-based, CellTiter-Glo, 0.2 to 20 µM (AID 1117336;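 active means compounds lowering colon cancer cell viability after pretreatment blocking the GSK3B kinase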); details: HCT116 viability after GSK3B inhibitor, at 20 µM, stronger effect = higher value
[4] = inhibition of endothelial tube formation, primary screen, imaging, VEGF stimulated, CD31 staining, tube area, NPC library (AID 1117340;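 active means compound that reduces growth-factor-driven endothelial tube area in a mixed cell culture, no cutoff stated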); details: VEGF-stimulated ADSC/ECFC co-culture, at 10 µM, stronger effect = higher value
[5] = glucagon-like peptide 1 release enhancers, primary assay, NCI-H716 cell line, NPC library (AID 1117341;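 active means compound raises GLP1 secretion from the human gut endocrine cells, with no numeric limit stated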); details: NCI-H716 cells, at 10 µM, stronger effect = higher value
[6] = HCT116 colon cancer cell growth inhibition, primary screen, CellTiter-Glo luminescence, NPC library (AID 1117342;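 active means compounds that lower survival of HCT116 colon cancer cells in the luminescence readout, no numeric limit stated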); details: at 20 µM (top of the series)
[7] = CellTiter-Glo luminescent readout of SW480 viability loss, NPC library primary (AID 1117343;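 active means compounds that lower viability of the colon cancer cells in the luminescence readout, with no numeric limit stated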); details: CellTiter-Glo luminescence; at 20 µM (top of the series) unless noted
[8] = decreased DLD-1 cellular survival, CellTiter-Glo luminescent readout, NPC compound collection, primary HTS (AID 1117346;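 active means compounds that lower survival of DLD-1 colon cancer cells in the luminescence readout, no cutoff given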); details: DLD-1 viability, CellTiter-Glo luminescence; at 20 µM (top of the series)
[9] = survival rescue of mitochondrial mutant cells in low glucose, primary screen, MELAS cybrids, Rieske KO mouse fibroblasts, CellTiter-Glo (AID 1508586;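 active means mean z-score across replicates of 1.96 or higher in either the MELAS or the Rieske mutant cell line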;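 further: z relative to plate mean and SD of compound and empty wells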)
[10] = target: NAD(+) hydrolase SARM1 (Homo sapiens) (UniProt Q6SZW1); assay: SARM1 TIR NADase inhibitors, cell lysate, NAD-Glo luminescence (AID 1508614;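 active means compound whose remaining NAD level is above about 45 nM, limit read from the data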); details: SAM-TIR HEK293T lysate NADase, at 1 µM, stronger effect = higher value
NAD(+) hydrolase SARM1 (Homo sapiens), sequence (Q6SZW1 whole entry, looked up): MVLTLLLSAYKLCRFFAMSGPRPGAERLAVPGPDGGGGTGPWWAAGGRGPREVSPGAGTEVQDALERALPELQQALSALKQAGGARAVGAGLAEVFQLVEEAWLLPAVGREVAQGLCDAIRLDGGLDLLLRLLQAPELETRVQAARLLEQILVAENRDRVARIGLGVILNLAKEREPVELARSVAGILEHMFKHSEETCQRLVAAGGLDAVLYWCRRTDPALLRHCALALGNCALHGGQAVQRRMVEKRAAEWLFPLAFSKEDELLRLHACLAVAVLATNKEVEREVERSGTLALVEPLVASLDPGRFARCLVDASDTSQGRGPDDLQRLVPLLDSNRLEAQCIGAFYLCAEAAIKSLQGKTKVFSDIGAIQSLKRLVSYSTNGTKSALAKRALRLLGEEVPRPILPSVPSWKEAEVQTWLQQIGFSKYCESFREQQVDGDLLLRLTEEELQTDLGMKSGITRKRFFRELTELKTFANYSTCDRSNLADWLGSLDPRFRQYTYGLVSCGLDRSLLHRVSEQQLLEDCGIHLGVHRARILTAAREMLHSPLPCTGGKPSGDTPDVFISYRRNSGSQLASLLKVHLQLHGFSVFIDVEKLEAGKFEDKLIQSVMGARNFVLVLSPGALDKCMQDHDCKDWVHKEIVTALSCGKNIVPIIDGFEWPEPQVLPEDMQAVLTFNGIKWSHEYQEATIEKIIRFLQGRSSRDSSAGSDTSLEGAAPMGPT

[11] = liver-stage malaria parasite growth inhibition, primary screen, cell-based, HepG2, luciferase luminescence, HepG2 viability (AID 624349; in the data active means parasite load remaining mostly below about 12%, no sharp cut-off; inactive means mostly above about 10%;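 further: 100% = mean of DMSO negative control wells on the same plate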); details: P. berghei liver stage in HepG2, luciferase luminescence, concentration not given here; parasite load remaining: stronger effect = lower value; viability: measured here: HepG2 viability without parasites
[12] = phospholipid biosynthesis inhibitors in animal cells, primary screen, cell-based, LOPAC library, screen 4 (AID 1347384; call rule not given here); details: phospholipid biosynthesis inhibition screen, at 10 µM
[13] = target: ATP-dependent translocase ABCB1 (Homo sapiens) (UniProt P08183); assay: MDR1 (ABCB1) efflux transporter inhibition, cell-based (AID 377; in the data active means fluorescence slope change above about 50%); details: MDR1-expressing cells, fluorescent substrate accumulation slope; stronger effect = higher value; concentration not given here
ATP-dependent translocase ABCB1 (Homo sapiens), sequence (P08183 whole entry, looked up, the tested form may be a part): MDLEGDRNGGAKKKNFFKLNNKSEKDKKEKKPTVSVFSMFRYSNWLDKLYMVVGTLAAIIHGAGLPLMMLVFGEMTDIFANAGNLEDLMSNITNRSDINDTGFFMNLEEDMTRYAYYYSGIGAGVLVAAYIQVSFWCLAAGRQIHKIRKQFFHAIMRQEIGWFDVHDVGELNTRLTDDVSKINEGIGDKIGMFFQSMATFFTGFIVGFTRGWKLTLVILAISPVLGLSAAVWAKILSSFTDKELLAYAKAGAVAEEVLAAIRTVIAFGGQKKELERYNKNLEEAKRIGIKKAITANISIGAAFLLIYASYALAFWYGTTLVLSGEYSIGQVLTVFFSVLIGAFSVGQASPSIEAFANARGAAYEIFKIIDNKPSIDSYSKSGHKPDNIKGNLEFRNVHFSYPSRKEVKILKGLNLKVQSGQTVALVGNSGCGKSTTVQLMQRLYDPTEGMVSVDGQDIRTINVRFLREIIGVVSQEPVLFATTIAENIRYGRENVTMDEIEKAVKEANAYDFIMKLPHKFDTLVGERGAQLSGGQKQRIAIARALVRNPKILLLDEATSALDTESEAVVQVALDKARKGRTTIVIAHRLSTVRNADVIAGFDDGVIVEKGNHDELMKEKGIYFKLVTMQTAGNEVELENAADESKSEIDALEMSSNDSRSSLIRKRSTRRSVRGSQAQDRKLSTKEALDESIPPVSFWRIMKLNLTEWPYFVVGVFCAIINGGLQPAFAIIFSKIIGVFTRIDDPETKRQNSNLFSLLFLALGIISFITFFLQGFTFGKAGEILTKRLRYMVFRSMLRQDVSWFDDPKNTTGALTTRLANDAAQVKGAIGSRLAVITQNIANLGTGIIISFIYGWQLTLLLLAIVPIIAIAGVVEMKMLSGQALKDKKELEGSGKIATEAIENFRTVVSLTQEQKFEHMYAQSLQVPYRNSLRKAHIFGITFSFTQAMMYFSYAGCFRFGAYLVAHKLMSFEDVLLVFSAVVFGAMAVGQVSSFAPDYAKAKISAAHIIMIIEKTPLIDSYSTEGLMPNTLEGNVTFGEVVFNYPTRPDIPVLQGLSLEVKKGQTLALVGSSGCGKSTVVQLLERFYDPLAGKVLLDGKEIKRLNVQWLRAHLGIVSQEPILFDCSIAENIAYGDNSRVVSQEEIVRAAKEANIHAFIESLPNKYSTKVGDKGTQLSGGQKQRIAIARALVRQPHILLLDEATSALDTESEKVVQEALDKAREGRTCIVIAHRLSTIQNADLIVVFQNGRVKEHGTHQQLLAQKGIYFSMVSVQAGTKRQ

[14] = target: Mitogen-activated protein kinase 7 (Homo sapiens) (UniProt Q13164); assay: ERK5 transactivation activators in reporter cells, primary screen, cell-based, HTS (AID 1508626;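 active means luciferase signal above three times the same-plate solvent-only control wells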;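 further: luciferase driven by Gal4-ERK5 fusion binding five Gal4 sites before minimal TATA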); details: HeLa Gal4-ERK5 transactivation, 18 h, at 5 µM, stronger effect = higher value
Mitogen-activated protein kinase 7 (Homo sapiens), sequence (Q13164 whole entry, looked up, the tested form may be a part): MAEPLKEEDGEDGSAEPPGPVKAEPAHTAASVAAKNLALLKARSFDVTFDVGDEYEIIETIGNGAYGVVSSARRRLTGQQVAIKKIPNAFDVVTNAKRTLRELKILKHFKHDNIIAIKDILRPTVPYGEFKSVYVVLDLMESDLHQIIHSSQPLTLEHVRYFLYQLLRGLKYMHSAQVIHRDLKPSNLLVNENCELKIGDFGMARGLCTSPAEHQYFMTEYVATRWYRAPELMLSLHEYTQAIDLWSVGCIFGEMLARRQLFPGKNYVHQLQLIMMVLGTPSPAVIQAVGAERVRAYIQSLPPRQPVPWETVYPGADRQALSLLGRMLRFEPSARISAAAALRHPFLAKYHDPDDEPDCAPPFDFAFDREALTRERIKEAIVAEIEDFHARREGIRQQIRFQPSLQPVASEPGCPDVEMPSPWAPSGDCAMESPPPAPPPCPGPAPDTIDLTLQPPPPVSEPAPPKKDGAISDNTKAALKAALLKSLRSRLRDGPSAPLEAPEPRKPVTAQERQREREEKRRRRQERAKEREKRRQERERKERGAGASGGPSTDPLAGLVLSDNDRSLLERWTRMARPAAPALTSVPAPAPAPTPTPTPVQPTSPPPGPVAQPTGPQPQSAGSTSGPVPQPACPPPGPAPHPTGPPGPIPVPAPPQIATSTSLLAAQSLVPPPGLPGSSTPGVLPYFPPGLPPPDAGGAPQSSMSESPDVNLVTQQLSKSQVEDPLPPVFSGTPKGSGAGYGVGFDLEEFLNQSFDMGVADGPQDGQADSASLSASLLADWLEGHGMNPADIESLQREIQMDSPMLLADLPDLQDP

[15] = MELAS cybrid survival, CellTiter-Glo 48 h, stronger effect = higher value
[16] = Rieske KO mouse fibroblast survival, CellTiter-Glo 72 h

CCN(CC)C(=O)Nc1ccc(OCC(O)CNC(C)(C)C)c(C(C)=O)c1 (stereo unspecified)
0.098: z-score [9, 16]
-0.3%: nuclear beta-catenin stimulation ([1]; stimulation, at 2 µM)
inactive: nuclear beta-catenin stimulation ([1]; at 10 µM) -1.9% | insulin secretion stimulation [2] 9.4% | viability decrease [3] 0.3% | tube area decrease [4] -7.8% | GLP1 secretion stimulation [5] -4.8% | inhibition of viability [6] 12% | viability decrease (inhibition) [7] 4.9% | viability decrease (inhibition) [8] -3.6% | z-score [9, 15] 1.68

CCCCC(CC)COC(=O)c1ccccc1O (stereo unspecified)
-0.3%: nuclear beta-catenin stimulation ([1]; stimulation, at 2 µM)
active: viability decrease (inhibition) [7] 50.1%
inactive: nuclear beta-catenin stimulation ([1]; at 10 µM) -0.1% | insulin secretion stimulation [2] -2% | viability decrease [3] 9.8% | tube area decrease [4] -7.3% | GLP1 secretion stimulation [5] 1.9% | inhibition of viability [6] 2.2% | viability decrease (inhibition) [8] 14.3% | remaining NAD [10] 10 nM

O=P(O)(O)C(Cl)(Cl)P(=O)(O)O
inactive: parasite load remaining [11] 33.9% | nuclear beta-catenin stimulation ([1]; at 10 µM) 1% | insulin secretion stimulation [2] 5.1% | viability decrease [3] -1.2% | tube area decrease [4] 26.4% | GLP1 secretion stimulation [5] -4.3% | inhibition of viability [6] 11.1% | viability decrease (inhibition) [7] 26.6% | viability decrease (inhibition) [8] -2.9% | outcome [12] | z-score [9, 15] 0.218
-0.285: z-score [9, 16]
0.9%: nuclear beta-catenin stimulation ([1]; stimulation, at 2 µM)
100%: viability [11]

NC(=O)N[C@@H](CCC(=O)O)C(=O)O
-1%: nuclear beta-catenin stimulation ([1]; stimulation, at 2 µM)
inactive: nuclear beta-catenin stimulation ([1]; at 10 µM) -0.1% | insulin secretion stimulation [2] 0.3% | viability decrease [3] 11.1% | tube area decrease [4] -22.3% | GLP1 secretion stimulation [5] -2.5% | inhibition of viability [6] 4.1% | viability decrease (inhibition) [7] -6.5% | viability decrease (inhibition) [8] 1% | remaining NAD [10] 10 nM

CCOc1ccccc1OCC1CNCCO1 (stereo unspecified)
inactive: nuclear beta-catenin stimulation ([1]; at 10 µM) 0.4% | insulin secretion stimulation [2] 1.75% | viability decrease [3] 1.7% | tube area decrease [4] -7% | GLP1 secretion stimulation [5] -0.1% | inhibition of viability [6] 32.4% | viability decrease (inhibition) [7] -7.1% | viability decrease (inhibition) [8] -5.4% | z-score [9, 15] 0.538
active: fluorescence slope change [13] 51.5%
-0.146: z-score [9, 16]
-0.3%: nuclear beta-catenin stimulation ([1]; stimulation, at 2 µM)

C#C[C@]1(O)CC[C@H]2[C@@H]3CCc4cc(OC5CCCC5)ccc4[C@H]3CC[C@@]21C
active: nuclear beta-catenin stimulation ([1]; at 10 µM) 54.3% | viability decrease [3] 102% | tube area decrease [4] 46.9% | GLP1 secretion stimulation [5] 32.5% | inhibition of viability [6] 101% | viability decrease (inhibition) [7] 145% | viability decrease (inhibition) [8] 105%
0.5%: nuclear beta-catenin stimulation ([1]; stimulation, at 2 µM)
inactive: insulin secretion stimulation [2] 0.3% | remaining NAD [10] 10 nM

Cc1nc2ccccc2n1Cc1ccc(Cl)cc1
inactive: nuclear beta-catenin stimulation ([1]; at 10 µM) 1.3% | insulin secretion stimulation [2] -3.2% | GLP1 secretion stimulation [5] -1.7% | inhibition of viability [6] 45.2% | viability decrease (inhibition) [8] 40.1% | remaining NAD [10] 10 nM
1.1%: nuclear beta-catenin stimulation ([1]; stimulation, at 2 µM)
active: viability decrease [3] 52.8% | tube area decrease [4] 62% | viability decrease (inhibition) [7] 74%

CC[C@H](C)[C@H](N)C(=O)O
4.3%: nuclear beta-catenin stimulation ([1]; stimulation, at 2 µM)
inactive: nuclear beta-catenin stimulation ([1]; at 10 µM) 2.1% | insulin secretion stimulation [2] -0.7% | viability decrease [3] -17.5% | tube area decrease [4] 27% | GLP1 secretion stimulation [5] -0.4% | inhibition of viability [6] -13.2% | viability decrease (inhibition) [7] 0.9% | viability decrease (inhibition) [8] -7.9% | remaining NAD [10] 10 nM

Cc1cc(-c2ccc(N=Nc3c(S(=O)(=O)O)cc4cc(S(=O)(=O)O)cc(N)c4c3O)c(C)c2)ccc1N=Nc1c(S(=O)(=O)O)cc2cc(S(=O)(=O)O)cc(N)c2c1O
inactive: nuclear beta-catenin stimulation ([1]; at 10 µM) -3.5% | insulin secretion stimulation [2] 2.95% | viability decrease [3] 35.2% | GLP1 secretion stimulation [5] -8.7% | inhibition of viability [6] 22.2% | viability decrease (inhibition) [7] 37.9% | viability decrease (inhibition) [8] 23.9%
-1.8%: nuclear beta-catenin stimulation ([1]; stimulation, at 2 µM)

C[C@]12CCC(=O)C=C1CC[C@H]1[C@@H]3CC[C@](O)(C(=O)CO)[C@@]3(C)C[C@H](O)[C@@]12F
inactive: fluorescence slope change [13] 9.8% | nuclear beta-catenin stimulation ([1]; at 10 µM) -2.1% | insulin secretion stimulation [2] 0.3% | viability decrease [3] -81.6% | tube area decrease [4] 10.3% | GLP1 secretion stimulation [5] 0.3% | inhibition of viability [6] -8.17% | viability decrease (inhibition) [7] -20% | viability decrease (inhibition) [8] -2%
-2.1%: nuclear beta-catenin stimulation ([1]; stimulation, at 2 µM)

CC(C)Cn1cnc2c1c(=O)n(C)c(=O)n2C
inactive: nuclear beta-catenin stimulation ([1]; at 10 µM) 1.9% | insulin secretion stimulation [2] 1.65% | viability decrease [3] 0% | GLP1 secretion stimulation [5] 3.4% | inhibition of viability [6] 31.9% | viability decrease (inhibition) [7] -1.5% | viability decrease (inhibition) [8] 11.3%
-1.3%: nuclear beta-catenin stimulation ([1]; stimulation, at 2 µM)

CCCCCCCCCCCCCCCCCC[N+](C)(C)CCC[Si](OC)(OC)OC
-0.8%: nuclear beta-catenin stimulation ([1]; stimulation, at 2 µM)
inactive: nuclear beta-catenin stimulation ([1]; at 10 µM) -0.6% | insulin secretion stimulation [2] -0.25% | viability decrease [3] 14.4% | GLP1 secretion stimulation [5] -3.1% | inhibition of viability [6] 12.9% | viability decrease (inhibition) [7] -2.9% | viability decrease (inhibition) [8] 1.7%

CC(=O)N(c1onc(C)c1C)S(=O)(=O)c1ccc(N)cc1
inactive: nuclear beta-catenin stimulation ([1]; at 10 µM) 0.7% | insulin secretion stimulation [2] -0.8% | viability decrease [3] -73.1% | tube area decrease [4] -1% | GLP1 secretion stimulation [5] -0.8% | inhibition of viability [6] -3.87% | viability decrease (inhibition) [7] 30.4% | viability decrease (inhibition) [8] 5.3% | luciferase signal [14] 40 AU
0.2%: nuclear beta-catenin stimulation ([1]; stimulation, at 2 µM)
